Sampled rows, rich in hits. Any-hit rate of the full collection: about 3.5%.
TEAD-YAP block: TEAD-YAP interaction inhibition | 1.4% of 640,000 active | inhibition, % at 9.12 µM | HEK-TIYL cells, TEAD-Gal4/YAP UAS-luciferase luminescence; in the data active means inhibition above about 32%
MITF primary: inhibitors of human MITF | 0.91% of 650,000 active | inhibition, % at 2.6 µM | AlphaScreen MITF homodimerization, bead proximity signal | AID 1259374 | O75030; in the data active means inhibition above about 50%
GPR151 ag: activates the human receptor GPR151. PathHunter beta-arrestin GPR151 cells, luminescence. activation, % at 11.2 µM. 1% of 650,000 active. AID 1508602; in the data active means activation above about 4.9%
FBW7 activator: human FBW7 E3 ligase activation, primary screen; Q969H0; AlphaScreen FBW7–phospho-cyclin E peptide binding, activator screen; normalized activity (activation), % at 26.1 µM; 0.13% of 650,000 active; in the data active means normalized activity above about 1.9%;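 further: purified mutant Fbw7 with reduced substrate affinity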
GPR151 conf act: confirmation of human GPR151 activators; shares compounds with GPR151 ag; GPR151 PathHunter beta-arrestin cells, luminescence, 90 min; % of EA-reagent control over plate median; activation, % at 11.2 µM; 6,700 tested, under 10 active; AID 1508609;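 active means mean percent activation across replicates above the confirmation screen cutoff of 4.91%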
GPR119 counter: counter-screen for GPR151 activators: effect on human GPR119 | shares compounds with GPR151 ag | GPR119 PathHunter beta-arrestin cells, luminescence, 90 min; 0 = compound-well median, 100 = enzyme-acceptor control | activation, % at 11.2 µM | 0.3% of 6,700 active | AID 1508611;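 active means mean percent activation in the counterscreen above 29.09%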;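 further: counterscreen on off-target GPR119 to flag nonselective hits from the GPR151 activator screen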
Target sequence (Q8TDV5 whole entry, looked up): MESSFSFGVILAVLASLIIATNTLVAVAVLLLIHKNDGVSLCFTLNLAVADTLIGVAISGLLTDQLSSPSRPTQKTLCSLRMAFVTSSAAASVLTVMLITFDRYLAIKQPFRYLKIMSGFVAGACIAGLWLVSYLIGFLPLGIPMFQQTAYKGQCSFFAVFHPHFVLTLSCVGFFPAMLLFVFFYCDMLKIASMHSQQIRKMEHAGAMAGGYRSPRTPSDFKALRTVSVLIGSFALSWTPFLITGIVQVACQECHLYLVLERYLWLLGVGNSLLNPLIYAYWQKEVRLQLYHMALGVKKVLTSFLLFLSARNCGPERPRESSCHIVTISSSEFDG
Numbers stand for hits.

Screening Nc1nonc1-n1nnc(C(=O)N/N=C/c2cccc([N+](=O)[O-])c2)c1CN1CCCC1 returned TEAD-YAP block inactive, MITF primary inactive, GPR151 ag inactive and FBW7 activator inactive.
NCc1nc2ccncc2[nH]1 was read as TEAD-YAP block inactive, MITF primary inactive, GPR151 ag inactive and FBW7 activator inactive.
`O=C(Nc1ccccc1)NC1(C(F)(F)F)Oc2ccc(Cl)cc2O1` (stereo not given) gave TEAD-YAP block inactive, MITF primary inactive, GPR151 ag 5.2, FBW7 activator inactive, GPR151 conf act inactive and GPR119 counter inactive.
O=C(O)CCC/C=C\C[C@@H]1[C@@H](/C=C/[C@@H](O)C2Cc3ccccc3C2)[C@@H](F)C[C@@H]1O was read as MITF primary inactive, GPR151 ag 5.0, GPR151 conf act inactive and GPR119 counter inactive.
Screening O=S(=O)(Nc1ccc(Oc2ccccc2)cc1)c1ccc2c(c1)OCCO2 returned TEAD-YAP block inactive, MITF primary inactive, GPR151 ag inactive and FBW7 activator inactive.
For O=C(COc1ccccc1)Oc1ccc2nc(N3CCCC3)sc2c1 the results were TEAD-YAP block inactive, MITF primary inactive, GPR151 ag 9.1, FBW7 activator inactive, GPR151 conf act inactive and GPR119 counter inactive.
Screening O=C(O)CCC(=O)NCc1cccnc1 returned TEAD-YAP block inactive, MITF primary inactive, GPR151 ag 7.5, FBW7 activator inactive, GPR151 conf act inactive and GPR119 counter inactive.
`CC(C)OC(=O)COc1ccc(C(=O)NCc2ccccc2)cc1` gave TEAD-YAP block inactive, MITF primary inactive, GPR151 ag 5.3, FBW7 activator inactive, GPR151 conf act inactive and GPR119 counter inactive.
`CC[C@@H]1NC(=O)[C@H]2CN(C(=O)c3cccc(Cl)c3)CCN2C1=O` gave TEAD-YAP block inactive, MITF primary inactive, GPR151 ag 13, FBW7 activator inactive, GPR151 conf act inactive and GPR119 counter inactive.
`Cc1ccc(NC(=O)CSc2cn(Cc3ccc(F)cc3)c3ccccc23)cc1` gave TEAD-YAP block inactive, MITF primary inactive, GPR151 ag 7.0, FBW7 activator inactive, GPR151 conf act inactive and GPR119 counter inactive.
`O=C(CC(NCc1ccco1)C(=O)O)Nc1ccc(Oc2ccccc2)cc1` (stereo not given) gave TEAD-YAP block inactive, MITF primary inactive, GPR151 ag inactive and FBW7 activator inactive.
Screening Cc1nc2nc(SCC(=O)Nc3cccc(Cl)c3)nn2c(C)c1Cc1cccc(Cl)c1 returned TEAD-YAP block inactive, MITF primary inactive, GPR151 ag inactive and FBW7 activator inactive.
Screening COc1ccc(OC)c(C(C)NC(=O)c2ccc(F)cc2)c1 (stereo not given) returned TEAD-YAP block inactive, MITF primary inactive, GPR151 ag 5.4, FBW7 activator inactive, GPR151 conf act inactive and GPR119 counter inactive.
For CN1CCN(CCCNC(=O)c2cc3c(-c4ccc(Cl)cc4)nn(C)c3s2)CC1 the results were TEAD-YAP block inactive, MITF primary inactive, GPR151 ag inactive and FBW7 activator inactive.
CC(=O)c1nc2ccccc2n1S(=O)(=O)c1ccc(Cl)cc1 was read as TEAD-YAP block inactive, MITF primary inactive, GPR151 ag 5.2, FBW7 activator inactive, GPR151 conf act inactive and GPR119 counter inactive.
CCOCCc1nnc(NC(=O)CC(c2ccccc2)c2ccccc2)s1 was read as TEAD-YAP block inactive, MITF primary inactive, GPR151 ag 8.6, FBW7 activator inactive, GPR151 conf act inactive and GPR119 counter inactive.
Screening COc1ccc(CCNc2ncnc3nc(N4CCc5ccccc5C4)[nH]c23)cc1 returned TEAD-YAP block inactive, MITF primary inactive, GPR151 ag inactive and FBW7 activator inactive.
CCOc1ccccc1NC(=O)CCc1nnc2ccc(N3CCCC3)nn12 was read as TEAD-YAP block inactive, MITF primary inactive, GPR151 ag 6.7, FBW7 activator inactive, GPR151 conf act inactive and GPR119 counter inactive.
`COc1ccccc1N1CCN(C2CCCN(C(=O)C3(C(N)=O)CC3)C2)CC1` (stereo not given) gave TEAD-YAP block inactive, MITF primary inactive, GPR151 ag 5.6, FBW7 activator inactive, GPR151 conf act inactive and GPR119 counter inactive.
`COc1ccc(-c2noc(N3CCC(C(=O)Nc4cc(C)cc(C)c4)CC3)n2)cc1` gave TEAD-YAP block inactive, MITF primary inactive, GPR151 ag inactive and FBW7 activator inactive.

Bioassay records (PubChem BioAssay)
